# Compound activity deposited in PubChem BioAssay by Broad Institute.
# Most compounds without a hit are left out; they make up all but 3.9% or so of the library.
# esBAF inh = blocks esBAF chromatin remodeling in mouse ES cells; reporter increase, % at 12.5 µM; 350,000 tested, 2% active; Bmi1-luciferase knock-in reporter, 24 h; 100% = twice the neutral-well signal; in the data active means activation above about 40%; inconclusive means no clear call, values can overlap the other calls;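 further: 0% = median of the plate's neutral control wells and 100% = double that signal; a rise in the Bmi1 reporter signal indicates esBAF inhibition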
# Wnt act = activators of Wnt/beta-catenin signaling | Wnt/beta-catenin reporter cell assay, activator, plate reader | activation, % at 9.35 µM | 300,000 tested, 1.2% active; in the data active means activation above about 30%, passing the limit was not always enough; inconclusive means no clear call, values can overlap the other calls;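 further: 0% = neutral control wells and 100% = positive control wells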
# HSF-1 act = increases HSF-1 driven luciferase reporter signal; NIH3T3-HGL HSF-1 luciferase reporter, MG132, 8 h; 100% = twice DMSO control signal; activation, % at 9 µM; 300,000 tested, 1.7% active;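 active means mean replicate activation of at least 50% with a set share of replicates each reaching 50%; inconclusive means only one of those two conditions met; inactive means mean below 50% and too few replicates reaching it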;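 further: 0% = median of the neutral control wells and 100% = twice that signal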
# HSF1 inhib = HSF1 inhibition; NIH3T3-HGL HSE-luciferase, MG132-induced, luminescence 8 h; active compounds read low; activity change, negative = inhibition, % at 7.5 µM (by protocol); 300,000 tested, 0.77% active; AID 2098;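 active means more than half of replicate wells show activity change below -50%, luminescence cut by over half; inconclusive means some wells, but at most half, below -50%; inactive means no replicate well below -50%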;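 further: luciferase reports HSF-1 transcriptional activity via heat shock element; 0% = median of DMSO wells and -100% = zero luminescence signal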
# MITF TRPM1 HTS = activators of MITF-driven TRPM1 promoter activity in SK-MEL-5 cells; 300,000 tested, 0.75% active; AID 588334; activation, % at 12.5 µM; SK-MEL-5 TRPM1-promoter luciferase, 24 h; % of positive control, neutral wells = 0;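 active means mean activation of at least 80% with every replicate also reaching 80%; inconclusive means mean reaches 80% but some replicate falls short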;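 further: 0% = neutral control wells and 100% = parthenolide positive control wells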
# Starred values were filed as active, the others as inactive; u = inconclusive; x = not tested or not shown.
SMILES,esBAF inh,Wnt act,HSF-1 act,HSF1 inhib,MITF TRPM1 HTS
CC(OC(=O)CN1C(=O)NC(C)(C)C1=O)C(=O)c1ccccc1 (configuration not stated),2,x,-2,-6,2
O=C(COC(=O)c1ccco1)c1ccc(Cl)cc1,12,1,5,14,19
CCNC(=O)[C@@H]1[C@@H](CO)[C@@H]2Cn3c(ccc(-c4ccccc4)c3=O)[C@H]1N2Cc1ccccc1,-2,x,x,x,x
Cc1ccc(OCc2ccc(C(=O)N3CCCC3)o2)cc1C,22,11,61*,46,12
C[C@H]1CN([C@@H](C)CO)C(=O)Cc2cc(NC(=O)Nc3ccc4c(c3)OCO4)ccc2O[C@H]1CN(C)S(=O)(=O)c1ccc(Cl)cc1,1,x,x,x,x
CC(=O)N(Cc1c(C)nn(-c2ccccc2)c1Cl)c1ccc(Cl)cc1,-6,-4,6,6,0
C[C@H]1CCCCO[C@@H](CN(C)C(=O)c2ccncc2)[C@@H](C)CN([C@@H](C)CO)C(=O)c2cc(NC(=O)c3ccccc3)ccc2O1,-2,x,x,x,x
CCN(CC)S(=O)(=O)c1ccc(O)c(NC(=O)COc2ccc(S(=O)(=O)N3CCOCC3)cc2)c1,-5,44*,x,x,5
Cc1cccc(Nc2ncnc3ccccc23)c1,x,47*,-2,2,1
O=C(O)CC1SC(=O)N(Cc2ccccc2)C1=O (configuration not stated),4,-5,-92,-89*,x
CCOc1ccc(/C=N/NC(=O)c2ccccc2O)cc1CN1CC2CC(C1)c1cccc(=O)n1C2 (configuration not stated),57*,1,x,x,1
CCC(NC(=O)c1cc(COc2c(F)cccc2F)on1)c1ccncc1 (configuration not stated),9,x,-5,-4,17
C[C@H]1CN([C@@H](C)CO)C(=O)c2cccc(NC(=O)c3ccc(-c4nccs4)cc3)c2O[C@H]1CN(C)CC1CC1,-2,x,x,x,x
Cc1[nH]c2ccc(-c3nnc(SCC(=O)c4ccc(F)cc4)o3)cc2c1C,8,-1,-64,-60*,6
CN(C)c1ccc2nc3ccc(=[N+](C)C)cc-3sc2c1,x,26,48,26,-73
Cc1ccc(C(=O)NC(=C(Cl)Cl)S(=O)(=O)c2ccc(Cl)cc2)cc1,x,0,185*,126,12
COc1ccc(C(=O)NC(=S)N(C)Cc2ccccc2)cc1Br,x,-2,54*,21,-9
COCC(=O)Nc1ccc2c(c1)C(=O)N(C)C[C@@H](OC)[C@H](C)CN(Cc1cc(F)ccc1F)[C@@H](C)CO2,1,x,x,x,x
Cc1cc(-c2ccncc2)n2ncc(-c3ccccc3)c2n1,17,19,x,x,x
CCOC(=O)c1oc2nc(C)c3c(c2c1N)CC(C)(C)OC3,-3,x,2,-7,x
CCC(=O)Nc1nc(-c2ccccc2)ns1,43*,x,17,10,x
CCOC(=O)c1cnc2c(c(C)nn2C)c1Oc1ccc(OC)cc1,-12,49*,-3,-2,x
Cc1oc(=O)c(NC(=O)c2cccc(Cl)c2)cc1C(=O)c1ccccc1,22,0,123*,74,46
Cc1noc(C)c1NC(=O)N(C)C[C@H]1OCCCC[C@@H](C)Oc2ccc(NS(=O)(=O)c3ccc(F)cc3)cc2C(=O)N([C@@H](C)CO)C[C@@H]1C,-1,x,x,x,x
Cc1ccc(C(=O)CSc2nnc(-c3ccco3)n2Cc2ccccc2)cc1,28,0,24,11,70
SMILES,esBAF inh,Wnt act,HSF-1 act,HSF1 inhib,MITF TRPM1 HTS
CCOC(=O)Cn1c(CN2CCN(c3cccc(Cl)c3)CC2)nc2c1c(=O)[nH]c(=O)n2C,10,-1,-65,-55*,-3
COc1ccc(CN(C)C[C@H]2Oc3ccc(NC(=O)c4ccncc4)cc3CC(=O)N([C@@H](C)CO)C[C@@H]2C)cc1,-2,x,x,x,x
N#Cc1ccc(CSc2nc(N)cc(N)n2)cc1,12,1,74*,35,x
O=C(Nc1ccccc1O)c1ccc(NC(=O)C2CC2)cc1,23,68*,20,18,49
O=c1cnnc(N/N=C/c2c[nH]c3ccccc23)[nH]1,-1,-1,-9,-10,-1
Cc1ccccc1C(=O)NC(=S)Nc1ccccc1N1CCCC1,x,-7,19,6,-14
Cc1ccc(CNC(=O)C2(S(=O)(=O)c3ccccc3)CC=CC2)cc1,73*,x,31,21,74
Cc1ccc(NC(=O)CSCc2cc(=O)n3cc(C)sc3n2)c(C)c1,2,1,-69,-59*,9
O=C(OC(c1ccccc1)c1nccc2ccccc12)c1ccccc1 (configuration not stated),-38,-11,x,x,-32
CO[C@H]1CN(C)C(=O)c2cc(NC(=O)Nc3cc(Cl)cc(Cl)c3)ccc2OC[C@H](C)NC[C@@H]1C,-11,x,x,x,x
CCN(C(=O)c1cc2c(=O)[nH]c3ccc(C)cc3c2s1)c1cccc(C)c1,x,-12,-6,2,11
Cc1ccc(-n2nnc(-c3cccnc3Cl)n2)cc1,-8,31*,70*,44,61
Cc1ccc(S(=O)(=O)Cn2nnnc2CN(Cc2ccco2)CC2CCCO2)cc1 (configuration not stated),x,x,59*,20,9
O=C(NCCN1C(=O)C2C3C=CC(C3)C2C1=O)Nc1ccc(Br)cc1 (configuration not stated),62*,37*,34,22,67
O=C(COC(=O)c1ccccc1Nc1ccc(SC(F)F)cc1)NC1CC1,x,16,79*,53,21
Cc1ccc(NC(=O)CCNC(=O)c2ccccc2Cl)nc1,4,-2,-5,-8,2
O=C(Nc1ccccc1)c1ccc(C(=O)Nc2ccccc2)nc1,22,44*,18,8,55
O=C(Nc1ccc2c(c1)OCO2)c1cc(-c2cccc(O)c2)on1,43*,21,-16,-1,115*
O=C([C@H]1[C@H](CO)[C@H]2Cn3c(cccc3=O)[C@H]2N1C(=O)C1CCCCC1)N1CCOCC1,0,x,x,x,x
O=C(NC(=S)N1CCN(C/C=C/c2ccccc2)CC1)c1ccc(Cl)nc1,4,2,69*,38,x
Cc1ccsc1C(=O)NNC(=S)NCC(C)C,9,3,15,-3,3
O=C(N[C@@H]1CC[C@H](CCNS(=O)(=O)c2ccccc2Cl)O[C@@H]1CO)c1ccc(F)cc1,2,x,x,x,x
O=C(CN1CCCCC1)Nc1ccc(Br)cc1[N+](=O)[O-],49*,0,42,3,23
Cc1ccc(-c2nnc(-c3ccccc3)o2)cc1Br,x,35*,17,16,34
COc1ccc(-c2csc(NC(=O)c3ccoc3C)n2)cc1,x,13,24,23,86*
Cc1ccc(-c2nc3cc(C)c(Br)c(C)n3c2Cc2cccc(F)c2)cc1,54*,11,x,x,x
COC(=O)c1sccc1NC(=O)/C=C\c1ccc(Cl)cc1Cl,-10,x,x,x,49
O=C(CC(=O)c1ccccc1)Nc1cccnc1,x,20,-6,4,21
CC(C)N1CC2(CC(c3ccccc3C(F)(F)F)=NO2)CN1C(=O)c1ccc(C(C)(C)C)cc1 (configuration not stated),0,-2,x,x,x
CCOc1ccc(/C=C/[N+](=O)[O-])c2ccccc12,-22,x,76*,47,x
